# Laboratory results: PubChem BioAssay (NCI)
# Where “and” joins values, the source holds several entries; their conditions need not be identical. Equal values may be shown once. Compounds without any hit were thinned out: in the full panel of roughly 83,000, 20% have a hit.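 Cells were grown in 96-well plates and exposed to the test compound at a single concentration for 48 hours; results are reported as percent growth, with values below 10 considered active.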 A number with no mark means an inactive call. Calls of active or inactive are those of the source.
# System: KM12 colon
# Test: NCI-60 one-dose screen, 48 h (100 = growth as untreated, 0 = no growth, -100 = all killed)
# Conditions: 10 µM unless noted
row,SMILES,growth
1,N#CC1=C(c2cccs2)Nc2c(c(-c3ccccc3)nn2-c2ccccc2)C12C(=O)Nc1ccccc12 (centres undefined),9.03% (active)
2,O=C1CC(c2ccc(I)cc2)OC2C=Cc3ccccc3C12 (centres undefined),92.9%
3,COc1ccc([C@H]2C(C(=O)c3ccc(Cl)cc3)C3(N[C@@H]2c2ccccc2)C(=O)Nc2ccccc23)cc1 (some centres undefined),15.5%
4,COc1ccc2c(c1)N=c1c-2cc2c(O)[nH]c(=S)n2c1=O,42.7%
5,CS(=O)(=O)Nc1cc(-c2ccc3ncnc(N4CCc5cc(F)c(Cl)cc54)c3c2)cnc1Cl,14.2%
6,COc1cc(NC(=O)C(C)C)ccc1C(=O)NC(=S)Nc1ccc(S(N)(=O)=O)cc1,100%
7,CC1=C(C(=O)OC(C)C)C(c2ccc(O)cc2)NC(=O)N1 (centres undefined),111%
8,COc1cccc(/C=C/c2nc3ccccc3c(=O)n2CC(=O)Nc2ccccc2)c1,94.2%
9,COC(=O)c1c(C(=O)OC)c2ccc3c4ccccc4ccc3n2c1C(=O)OC,103%
10,CCCCCCCCc1cccc(CC(=O)Nc2ccc(C)cc2C(=O)O)c1,45.8% [25 µM]
11,O=C(c1cc2cc(OCCCN3CCC3)ccc2[nH]1)N1C[C@@H](CCl)c2c1cc(OCc1ccccc1)c1ccccc21,-5.46% (active)
12,CC(C)(C)OC(=O)N1CCC2(CC1)Oc1ccccc1[C@H]1CC(c3ccc(Br)cc3)=NN12,49.9%
13,COc1ccc(NC2=C(I)C(=O)C(C)=C(C)C2=O)cc1,19.1%
14,CC[C@]12C=CCN3CC[C@@]4(c5ccc(OC)cc5N(C)[C@H]4[C@@](O)(C(=O)OC)[C@@H]1OC(=O)CCCC[P+](c1ccc(F)cc1)(c1ccc(F)cc1)c1ccc(F)cc1)[C@@H]32,16%
15,FC(F)(F)c1cc2c(Cl)ncnc2n1CCN1CCCCC1,93.9%
16,O=C(CSc1nnc(-c2ccc(-c3nc4ccc(Cl)cc4[nH]3)cc2)o1)Nc1ccccc1,34.1%

row,SMILES,growth
1,Cc1cccc(NCC(=O)N2CCN(c3ncnc4c3cnn4-c3ccccc3)CC2)c1,40.6%
2,CS(=O)(=O)c1ccc(-n2nc(C(=O)NCc3ccccc3)cc2-c2ccc(Cl)cc2)cc1,89.2%
3,CS(=O)(=O)Nc1cccc(-n2c(COc3ccc(OC(F)(F)F)cc3)nc3ccccc32)c1,91.9% and 101%
4,O=C(CSc1nc2sc3c(c2c(=O)n1-c1ccc(Cl)cc1)CCCC3)NNC(=O)c1ccc(Br)cc1,96.6%
5,O=C(c1ccc(Cl)cc1)C1[C@H](c2ccccc2Cl)[C@@H](c2ccccc2)NC12C(=O)Nc1ccccc12 (some centres undefined),-23.4% (active)
6,O=C1NC(=NC23CC4CC(CC(C4)C2)C3)N/C1=C\c1ccc2ncccc2c1,24.3%
7,N#CC1=C(c2ccco2)Nc2c(c(-c3ccccc3)nn2-c2ccccc2)C12C(=O)Nc1ccc(Cl)cc12 (centres undefined),52.1%
8,O=C(c1ccc(O)cc1)C1[C@H](c2ccccc2Br)[C@@H](c2ccccc2)NC12C(=O)Nc1ccccc12 (some centres undefined),15.4%
9,c1ccc(CSc2nnc(-c3ccc4nc(-c5ccccc5)[nH]c4c3)o2)cc1,55%
10,O=C(CSc1nnc(-c2ccc(-c3nc4ccccc4[nH]3)cc2)o1)Nc1ccccc1,70.1%
11,CCCCCCCCCCCCCCCCCC(=O)Nc1ccc(OC)cc1,101%
12,Nc1nn2c(-c3cc4ccccc4oc3=O)ccnc2c1N=Nc1ccccc1,92%
13,O=C1NC(=S)/C(=C/c2cn(-c3ccccc3)nc2-c2ccccc2)S1,19.4%
14,CC(Nc1ncnc2ccc(-c3ccc4oc(N)nc4c3)cc12)c1ccccc1 (centres undefined),23.6%
15,O=C(N/N=C/c1ccsc1)c1[nH]c2ccc(Br)cc2c1-c1ccccc1,-49.3% (active)

# System: MDA-MB-468 breast
# Test: as above
# Conditions: 1 µM
row,SMILES,growth
1,CC/C(=C(\c1ccc(O)cc1)c1ccc(OCCN(C)C(=O)COCCNC(=O)Cc2ccc3c(c2)CN([C@@H]2CCC(=O)NC2=O)C3=O)cc1)c1ccccc1,-11.7% (active)
2,CC/C(=C(/c1ccc(O)cc1)c1ccc(OCCN(C)C(=O)COCCOCCNC(=O)c2ccc3c(c2)CN([C@@H]2CCC(=O)NC2=O)C3=O)cc1)c1ccccc1,5.9% (active)
3,CC/C(=C(\c1ccc(O)cc1)c1ccc(OCCNC)cc1)c1ccccc1,95.6%
4,CC/C(=C(/c1ccc(O)cc1)c1ccc(OCCN(C)C(=O)COCCOCCNC(=O)Cc2ccc3c(c2)CN([C@@H]2CCC(=O)NC2=O)C3=O)cc1)c1ccccc1,1.33% (active)

# Same assay, conditions: 10 µM
row,SMILES,growth
1,CC/C(=C(\c1ccc(O)cc1)c1ccc(OCCN(C)C(=O)COCCNC(=O)Cc2ccc3c(c2)CN([C@@H]2CCC(=O)NC2=O)C3=O)cc1)c1ccccc1,-28.3% (active)
2,CC/C(=C(/c1ccc(O)cc1)c1ccc(OCCN(C)C(=O)COCCOCCNC(=O)c2ccc3c(c2)CN([C@@H]2CCC(=O)NC2=O)C3=O)cc1)c1ccccc1,-23.9% (active)
3,CC/C(=C(\c1ccc(O)cc1)c1ccc(OCCNC)cc1)c1ccccc1,72.4%
4,CC/C(=C(/c1ccc(O)cc1)c1ccc(OCCN(C)C(=O)COCCOCCNC(=O)Cc2ccc3c(c2)CN([C@@H]2CCC(=O)NC2=O)C3=O)cc1)c1ccccc1,-15.7% (active)
